{"source": "paper PMC7862700", "about": "“An all-to-all approach to the identification of sequence-specific readers for epigenetic DNA modifications on cytosine”", "assay_in_all_cases": "DAPPL (digital affinity profiling via proximity ligation, sequencing); 10 mM Tris-HCl pH 7.5, 50 mM NaCl, 1 mM DTT, 4% glycerol, room temperature, 30 min; GST-TFs on glutathione beads, 16-mer random dsDNA library, 0.1% formaldehyde crosslink after washing; high values mean tight binding", "settings_in_all_cases": "protein: recombinant; tags: N-terminal GST; dsDNA, one strand shown", "key": {"[1]": {"molecular_target": "T1, ERG (Homo sapiens, UniProt P11308 1-479)", "T1 sequence": "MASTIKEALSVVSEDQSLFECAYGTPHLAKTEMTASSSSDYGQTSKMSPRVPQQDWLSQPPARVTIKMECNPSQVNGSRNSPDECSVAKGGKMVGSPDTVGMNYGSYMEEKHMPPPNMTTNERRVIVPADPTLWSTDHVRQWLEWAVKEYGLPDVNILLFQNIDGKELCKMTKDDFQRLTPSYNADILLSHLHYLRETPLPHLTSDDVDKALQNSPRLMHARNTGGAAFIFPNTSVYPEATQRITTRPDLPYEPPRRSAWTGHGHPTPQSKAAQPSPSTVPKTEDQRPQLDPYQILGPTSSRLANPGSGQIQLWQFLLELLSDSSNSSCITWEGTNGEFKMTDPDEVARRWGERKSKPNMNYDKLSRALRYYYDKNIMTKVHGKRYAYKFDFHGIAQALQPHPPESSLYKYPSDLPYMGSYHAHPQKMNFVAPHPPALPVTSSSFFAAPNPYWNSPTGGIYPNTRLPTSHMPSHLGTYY", "in_short": "(§1)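 Human transcription factors fused to GST were expressed in yeast, captured on glutathione beads, given DNA barcodes and pooled with a GST-only negative control. Pools were incubated with 200 nmole of a 16-mer random double-stranded DNA library in Tris/NaCl/DTT/glycerol buffer at room temperature for 30 min. They were then washed, crosslinked with 0.1% formaldehyde, proximity-ligated (BsaI/T4 ligase, 1 h, 37 °C), PCR-amplified and sequenced on an Illumina NextSeq500. Binding signal is each 6-mer's read frequency for a factor divided by its frequency for the GST control.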"}, "[2]": {"molecular_target": "T2, ELK4 (Homo sapiens, UniProt P28324-2 1-405)", "T2 sequence": "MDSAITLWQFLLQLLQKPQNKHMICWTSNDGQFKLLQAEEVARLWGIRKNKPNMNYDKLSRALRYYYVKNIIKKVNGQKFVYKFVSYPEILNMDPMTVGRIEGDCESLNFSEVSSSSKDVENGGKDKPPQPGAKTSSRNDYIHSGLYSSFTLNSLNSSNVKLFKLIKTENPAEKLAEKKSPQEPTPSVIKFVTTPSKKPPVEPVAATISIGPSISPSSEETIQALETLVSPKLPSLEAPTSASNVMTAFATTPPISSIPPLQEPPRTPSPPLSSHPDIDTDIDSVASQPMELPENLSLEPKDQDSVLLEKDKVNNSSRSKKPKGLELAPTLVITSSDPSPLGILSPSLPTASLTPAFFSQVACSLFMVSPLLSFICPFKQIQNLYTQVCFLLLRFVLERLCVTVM", "in_short": "as §1"}, "[3]": {"molecular_target": "T3, ETV3L (Homo sapiens, UniProt Q6ZN32 1-361)", "T3 sequence": "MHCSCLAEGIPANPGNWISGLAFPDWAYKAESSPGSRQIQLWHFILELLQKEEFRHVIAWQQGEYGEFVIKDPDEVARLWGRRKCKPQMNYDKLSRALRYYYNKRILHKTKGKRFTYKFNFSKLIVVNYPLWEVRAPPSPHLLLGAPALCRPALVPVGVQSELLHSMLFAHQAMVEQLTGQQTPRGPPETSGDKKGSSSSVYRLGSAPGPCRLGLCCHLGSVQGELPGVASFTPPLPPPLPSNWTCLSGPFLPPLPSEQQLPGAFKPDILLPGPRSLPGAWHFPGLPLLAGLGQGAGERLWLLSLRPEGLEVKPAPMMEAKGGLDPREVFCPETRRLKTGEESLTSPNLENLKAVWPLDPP", "in_short": "as §1"}, "[4]": {"molecular_target": "T4, ETV7 (Homo sapiens, UniProt Q9Y603 1-341)", "T4 sequence": "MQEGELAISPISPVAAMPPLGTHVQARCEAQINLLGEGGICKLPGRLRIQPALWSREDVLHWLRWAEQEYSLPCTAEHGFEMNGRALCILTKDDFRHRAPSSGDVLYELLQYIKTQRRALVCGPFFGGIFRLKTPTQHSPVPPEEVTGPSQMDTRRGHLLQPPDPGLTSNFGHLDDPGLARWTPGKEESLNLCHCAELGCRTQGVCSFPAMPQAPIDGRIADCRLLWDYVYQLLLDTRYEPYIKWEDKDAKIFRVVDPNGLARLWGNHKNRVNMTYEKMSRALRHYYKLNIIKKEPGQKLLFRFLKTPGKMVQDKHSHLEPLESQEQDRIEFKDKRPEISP", "in_short": "as §1"}, "[5]": {"molecular_target": "T5, ELK1 (Homo sapiens, UniProt P19419 1-428)", "T5 sequence": "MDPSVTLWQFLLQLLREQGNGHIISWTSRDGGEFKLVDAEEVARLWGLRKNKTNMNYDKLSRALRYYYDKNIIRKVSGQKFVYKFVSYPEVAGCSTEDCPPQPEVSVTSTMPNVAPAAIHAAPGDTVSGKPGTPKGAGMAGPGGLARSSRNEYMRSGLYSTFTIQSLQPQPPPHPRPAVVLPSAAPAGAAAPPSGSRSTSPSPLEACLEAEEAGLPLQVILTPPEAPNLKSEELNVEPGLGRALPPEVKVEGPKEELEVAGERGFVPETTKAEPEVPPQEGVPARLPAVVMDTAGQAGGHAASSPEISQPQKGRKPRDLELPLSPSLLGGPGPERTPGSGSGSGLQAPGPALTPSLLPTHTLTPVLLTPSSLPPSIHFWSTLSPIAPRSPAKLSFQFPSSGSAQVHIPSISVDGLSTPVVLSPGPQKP", "in_short": "as §1"}, "[6]": {"molecular_target": "ELF1 (Homo sapiens, UniProt P32519 1-619)", "sequence (P32519 whole entry)": "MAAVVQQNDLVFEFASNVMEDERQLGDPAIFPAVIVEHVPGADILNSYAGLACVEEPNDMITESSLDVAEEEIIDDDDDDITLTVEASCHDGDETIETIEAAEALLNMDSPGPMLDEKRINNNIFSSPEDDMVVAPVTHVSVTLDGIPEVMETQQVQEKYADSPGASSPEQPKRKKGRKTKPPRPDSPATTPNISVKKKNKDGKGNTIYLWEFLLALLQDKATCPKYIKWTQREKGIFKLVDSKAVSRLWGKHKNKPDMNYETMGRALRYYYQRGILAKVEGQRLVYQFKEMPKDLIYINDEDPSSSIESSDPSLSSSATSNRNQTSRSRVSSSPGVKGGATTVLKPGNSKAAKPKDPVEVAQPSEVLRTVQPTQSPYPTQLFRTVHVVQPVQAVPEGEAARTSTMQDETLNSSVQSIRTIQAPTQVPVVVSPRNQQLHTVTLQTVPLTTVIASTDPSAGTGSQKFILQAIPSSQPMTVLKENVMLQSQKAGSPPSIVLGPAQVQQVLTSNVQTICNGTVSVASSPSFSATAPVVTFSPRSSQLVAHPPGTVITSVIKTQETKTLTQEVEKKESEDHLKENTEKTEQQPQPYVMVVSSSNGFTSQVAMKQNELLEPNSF", "in_short": "as §1"}, "[7]": {"molecular_target": "T6, EHF (Homo sapiens, UniProt Q9NZC4 1-300)", "T6 sequence": "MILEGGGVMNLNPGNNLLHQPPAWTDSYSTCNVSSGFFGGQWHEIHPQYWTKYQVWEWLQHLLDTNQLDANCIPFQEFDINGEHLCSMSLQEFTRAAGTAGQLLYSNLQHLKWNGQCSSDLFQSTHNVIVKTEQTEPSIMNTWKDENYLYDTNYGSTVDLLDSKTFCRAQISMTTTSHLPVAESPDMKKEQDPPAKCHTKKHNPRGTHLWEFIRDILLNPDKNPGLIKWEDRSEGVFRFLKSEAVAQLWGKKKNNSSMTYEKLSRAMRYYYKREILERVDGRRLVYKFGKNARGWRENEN", "in_short": "as §1"}, "[8]": {"molecular_target": "SPIB (Homo sapiens, UniProt Q01892 1-262)", "sequence (Q01892 whole entry)": "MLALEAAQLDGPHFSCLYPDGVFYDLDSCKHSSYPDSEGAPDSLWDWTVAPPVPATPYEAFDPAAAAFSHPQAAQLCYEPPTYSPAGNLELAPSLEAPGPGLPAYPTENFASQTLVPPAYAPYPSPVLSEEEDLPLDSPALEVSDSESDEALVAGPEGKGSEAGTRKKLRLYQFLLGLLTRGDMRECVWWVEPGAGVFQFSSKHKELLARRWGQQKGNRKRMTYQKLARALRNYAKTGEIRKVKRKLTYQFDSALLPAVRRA", "in_short": "as §1"}, "[9]": {"molecular_target": "T7, ELK3 (Homo sapiens, UniProt P41970 1-407)", "T7 sequence": "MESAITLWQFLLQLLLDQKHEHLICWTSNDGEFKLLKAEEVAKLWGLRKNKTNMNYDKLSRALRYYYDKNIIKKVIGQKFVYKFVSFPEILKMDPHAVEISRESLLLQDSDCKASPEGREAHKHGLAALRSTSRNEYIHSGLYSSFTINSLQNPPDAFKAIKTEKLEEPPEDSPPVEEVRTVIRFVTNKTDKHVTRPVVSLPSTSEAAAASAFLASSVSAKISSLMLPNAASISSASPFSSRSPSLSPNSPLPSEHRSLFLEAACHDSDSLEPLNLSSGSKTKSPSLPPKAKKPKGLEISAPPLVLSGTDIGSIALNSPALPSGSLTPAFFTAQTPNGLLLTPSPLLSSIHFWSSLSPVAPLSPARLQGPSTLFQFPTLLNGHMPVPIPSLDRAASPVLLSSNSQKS", "in_short": "as §1"}, "[10]": {"molecular_target": "T8, FEV (Homo sapiens, UniProt Q99581 1-238)", "T8 sequence": "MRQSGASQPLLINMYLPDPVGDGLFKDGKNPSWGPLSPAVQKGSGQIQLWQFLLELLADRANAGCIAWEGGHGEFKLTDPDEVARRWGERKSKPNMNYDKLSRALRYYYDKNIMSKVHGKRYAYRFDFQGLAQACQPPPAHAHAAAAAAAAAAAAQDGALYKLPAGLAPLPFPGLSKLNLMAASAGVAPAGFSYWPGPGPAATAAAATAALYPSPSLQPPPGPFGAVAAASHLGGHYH", "in_short": "as §1"}, "[11]": {"molecular_target": "ETV1 (Homo sapiens, UniProt P50549 1-477)", "sequence (P50549 whole entry)": "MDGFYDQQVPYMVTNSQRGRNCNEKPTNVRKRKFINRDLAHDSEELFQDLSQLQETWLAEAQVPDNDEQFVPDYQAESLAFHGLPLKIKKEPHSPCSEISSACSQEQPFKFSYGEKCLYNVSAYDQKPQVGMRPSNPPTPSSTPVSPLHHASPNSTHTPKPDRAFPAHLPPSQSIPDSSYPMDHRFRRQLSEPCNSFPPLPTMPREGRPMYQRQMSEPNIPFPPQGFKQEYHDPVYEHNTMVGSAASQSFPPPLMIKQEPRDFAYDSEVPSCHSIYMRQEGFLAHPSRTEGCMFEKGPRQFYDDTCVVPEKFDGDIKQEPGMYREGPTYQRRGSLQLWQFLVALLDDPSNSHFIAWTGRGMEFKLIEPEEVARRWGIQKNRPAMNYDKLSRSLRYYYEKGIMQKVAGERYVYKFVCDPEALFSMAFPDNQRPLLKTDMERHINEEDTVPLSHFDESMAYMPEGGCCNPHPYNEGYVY", "in_short": "as §1"}, "[12]": {"molecular_target": "T9, ETS2 (Homo sapiens, UniProt P15036 1-469)", "T9 sequence": "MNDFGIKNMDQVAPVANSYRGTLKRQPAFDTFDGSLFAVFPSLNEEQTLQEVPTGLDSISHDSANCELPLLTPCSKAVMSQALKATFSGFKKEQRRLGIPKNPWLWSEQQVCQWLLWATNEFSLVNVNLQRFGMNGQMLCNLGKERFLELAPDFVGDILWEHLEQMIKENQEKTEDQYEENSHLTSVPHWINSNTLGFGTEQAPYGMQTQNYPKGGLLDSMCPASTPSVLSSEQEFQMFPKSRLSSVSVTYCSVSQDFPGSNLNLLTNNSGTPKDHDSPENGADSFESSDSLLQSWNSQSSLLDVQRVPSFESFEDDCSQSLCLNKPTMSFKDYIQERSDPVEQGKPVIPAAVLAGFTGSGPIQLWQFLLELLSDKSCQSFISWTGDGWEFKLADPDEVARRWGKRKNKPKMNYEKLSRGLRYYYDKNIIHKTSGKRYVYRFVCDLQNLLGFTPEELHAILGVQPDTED", "in_short": "as §1"}, "[13]": {"molecular_target": "T10, SPDEF (Homo sapiens, UniProt O95238 1-335)", "T10 sequence": "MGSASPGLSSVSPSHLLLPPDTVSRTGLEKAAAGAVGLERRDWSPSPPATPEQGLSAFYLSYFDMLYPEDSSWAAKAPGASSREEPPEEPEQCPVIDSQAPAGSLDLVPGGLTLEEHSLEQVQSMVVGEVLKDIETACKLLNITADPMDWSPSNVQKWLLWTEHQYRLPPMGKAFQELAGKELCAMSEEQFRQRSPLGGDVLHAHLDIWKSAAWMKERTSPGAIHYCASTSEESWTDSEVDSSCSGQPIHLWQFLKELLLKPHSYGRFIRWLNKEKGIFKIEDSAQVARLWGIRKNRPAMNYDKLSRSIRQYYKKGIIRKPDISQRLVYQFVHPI", "in_short": "as §1"}, "[14]": {"molecular_target": "T11, ETV2 (Homo sapiens, UniProt O00321 1-342)", "T11 sequence": "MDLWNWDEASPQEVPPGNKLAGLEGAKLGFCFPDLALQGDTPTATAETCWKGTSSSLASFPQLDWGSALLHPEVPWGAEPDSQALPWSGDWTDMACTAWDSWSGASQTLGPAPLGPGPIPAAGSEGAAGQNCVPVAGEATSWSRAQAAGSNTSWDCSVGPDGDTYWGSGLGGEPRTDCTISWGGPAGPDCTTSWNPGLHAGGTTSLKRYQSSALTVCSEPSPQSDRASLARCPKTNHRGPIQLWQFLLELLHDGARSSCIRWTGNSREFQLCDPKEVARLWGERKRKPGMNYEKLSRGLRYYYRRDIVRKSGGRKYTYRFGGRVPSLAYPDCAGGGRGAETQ", "in_short": "as §1"}}, "data": [{"sequence": "GTCATT", "values": [{"measurement": "binding signal", "setting": "[1]", "result": "1.03 fold enrichment (6-mer frequency, TF over GST control)"}, {"measurement": "binding signal", "setting": "[2]", "result": "1.03 fold enrichment (6-mer frequency, TF over GST control)"}, {"measurement": "binding signal", "setting": "[3]", "result": "1.01 fold enrichment (6-mer frequency, TF over GST control)"}, {"measurement": "binding signal", "setting": "[4]", "result": "1.01 fold enrichment (6-mer frequency, TF over GST control)"}]}, {"sequence": "CCACCA", "values": [{"measurement": "binding signal", "setting": "[5]", "result": "1.04 fold enrichment (6-mer frequency, TF over GST control)"}, {"measurement": "binding signal", "setting": "[6]", "result": "1.12 fold enrichment (6-mer frequency, TF over GST control)"}, {"measurement": "binding signal", "setting": "[7]", "result": "1.04 fold enrichment (6-mer frequency, TF over GST control)"}, {"measurement": "binding signal", "setting": "[8]", "result": "1.08 fold enrichment (6-mer frequency, TF over GST control)"}, {"measurement": "binding signal", "setting": "[9]", "result": "1.03 fold enrichment (6-mer frequency, TF over GST control)"}, {"measurement": "binding signal", "setting": "[10]", "result": "1.04 fold enrichment (6-mer frequency, TF over GST control)"}, {"measurement": "binding signal", "setting": "[2]", "result": "1.14 fold enrichment (6-mer frequency, TF over GST control)"}, {"measurement": "binding signal", "setting": "[11]", "result": "1.02 fold enrichment (6-mer frequency, TF over GST control)"}, {"measurement": "binding signal", "setting": "[3]", "result": "1.04 fold enrichment (6-mer frequency, TF over GST control)"}, {"measurement": "binding signal", "setting": "[12]", "result": "1.05 fold enrichment (6-mer frequency, TF over GST control)"}, {"measurement": "binding signal", "setting": "[13]", "result": "1.01 fold enrichment (6-mer frequency, TF over GST control)"}]}, {"sequence": "GGCAGC", "values": [{"measurement": "binding signal", "setting": "[5]", "result": "1.02 fold enrichment (6-mer frequency, TF over GST control)"}, {"measurement": "binding signal", "setting": "[10]", "result": "1.02 fold enrichment (6-mer frequency, TF over GST control)"}, {"measurement": "binding signal", "setting": "[14]", "result": "1.02 fold enrichment (6-mer frequency, TF over GST control)"}]}]}
